AmpC inh detg: qHTS Inhibitors of AmpC Beta-Lactamase (assay with detergent); AmpC hydrolysis of nitrocefin, absorbance 480 nm, 0.01% Triton; P00811; Potency, µM (doses to about 114 µM), for the others: top-dose activity change, negative = inhibition, hits mostly inhibitors; 0.041% of 370,000 active;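 further: 0% = no-compound wells and -100% = no-enzyme wells; nearly all actives have a fitted effect of over 25% in size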
Target sequence (P00811 whole entry, looked up): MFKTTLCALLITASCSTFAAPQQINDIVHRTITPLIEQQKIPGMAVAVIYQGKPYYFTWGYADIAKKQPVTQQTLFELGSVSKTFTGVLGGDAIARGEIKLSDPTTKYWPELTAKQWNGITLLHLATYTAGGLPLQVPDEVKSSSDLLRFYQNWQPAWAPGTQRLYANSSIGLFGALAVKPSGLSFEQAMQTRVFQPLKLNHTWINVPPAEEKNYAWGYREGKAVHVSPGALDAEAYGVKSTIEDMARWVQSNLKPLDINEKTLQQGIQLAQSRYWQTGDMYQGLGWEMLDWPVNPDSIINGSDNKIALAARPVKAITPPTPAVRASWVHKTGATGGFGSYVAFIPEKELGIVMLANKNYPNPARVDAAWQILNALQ
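AmpC (5.3 nM in the dispensed reagent) in 20 mM phosphate pH 7.0 with 0.01% (detergent screen) or 0.0001% Triton X-100 was preincubated with compounds for 15 min at room temperature. Nitrocefin was then added from an 800 uM solution, and hydrolysis was followed at 480 nm.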
AmpC inh no detg: qHTS Inhibitors of AmpC Beta-Lactamase (assay without detergent). AmpC nitrocefin hydrolysis, absorbance 480 nm, 0.0001% Triton. Potency, µM (doses to about 57.1 µM), without a hit: top-dose activity change, negative = inhibition, usual class: inhibitors. 0.52% of 330,000 active. AID 485341, 2010;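 further: plate controls were no compound for no effect and no enzyme for full effect; nearly all actives have a fitted effect of over 20% in size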
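20 mM phosphate pH 7.0 + 0.01% (detergent screen) or 0.0001% Triton X-100; 5.3 nM AmpC reagent; cpd preinc 15 min RT; nitrocefin (800 uM stock) to start; A480 q20 s × 4 min; Activity was normalised to no-enzyme and no-compound control wells.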
Pf growth 96h: Primary qHTS for delayed death inhibitors of the malarial parasite plastid, 96 hour incubation; P. falciparum luciferase reporter growth, 96 h; Potency, µM (series often up to 28.7 µM), inactives show top-dose activity change, negative = inhibition, usual class: inhibitors; 6.9% of 320,000 active; AID 504834, 2011; further: on the % scale 0 is the no-effect control and ±100 the full control effect
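Cell-based qHTS: luciferase-tagged P. falciparum in erythrocytes (2% hematocrit, 0.05% parasitemia final) incubated with compounds for 96 hours, 37 C, 5% CO2; luciferase detection reagent then added and luminescence measured.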
Pf growth 48h: Primary qHTS for delayed death inhibitors of the malarial parasite plastid, 48 hour incubation. P. falciparum luciferase growth in erythrocytes, 48 h. Potency, µM (titrated, usually from 28.7 µM), for the others: at the top dose activity change, negative = inhibition, most hits filed as inhibitors. 5.9% of 310,000 active; further: on the % scale 0 is the no-effect control and ±100 the full control effect
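Compounds are pin-transferred into medium, infected erythrocytes (2% hematocrit, 0.1% parasitemia final) are added, and plates sit one parasite generation at 37 C in 5% CO2. Detection reagent is then added and luminescence measured.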
Sm TGR block: qHTS Assay for the Inhibitors of Schistosoma Mansoni Peroxiredoxins; 3% of 360,000 active; Potency, µM (doses to about 114 µM), without a hit: at the highest dose activity change, negative = inhibition, usual class: inhibitors; purified TGR, DTNB reduction, TNB absorbance 405 nm; Schistosoma mansoni thioredoxin glutathione reductase (TGR), Q962Y6; further: on the % scale 0 is the no-effect control and ±100 the full control effect; nearly all actives have a fitted effect of over 60% in size
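First, TGR (20 nM dispensed) and NADPH were mixed with compound. Second, a 15 min room-temperature incubation followed. Third, further NADPH and then DTNB were added to start the reaction. Finally, TNB absorbance was monitored kinetically.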
SARS PLP yeast: qHTS of Yeast-based Assay for SARS-CoV PLP. 0.19% of 330,000 active. S. cerevisiae expressing SARS-CoV PLpro, growth rescue. AID 485353, 2010. Potency, µM (series often up to 32.9 µM), for inactives: at the highest dose activity, positive = growth rescue, most hits filed as activators; calls by dose curve; further: 0% is about no effect; nearly all actives have a fitted effect of over 55% in size
An asterisk follows results filed as active; ? = inconclusive; nt = no result given; [ ] = dose if it differs, or a comment. An excerpt weighted towards active compounds, which were near 12% of everything screened. Unless noted, the call rests on the fitted dose curve; in most records, active means well fitted curve in the direction sought with a large enough effect; inconclusive means small, poorly fitted or top-dose-only effect, or another doubt; inactive means no such curve, though single readings can be large; an effect the other way counts as inactive or inconclusive. Potency means the concentration at half of the fitted maximal effect.

SMILES | AmpC inh detg | AmpC inh no detg | Pf growth 96h | Pf growth 48h | Sm TGR block | SARS PLP yeast
CCN(c1ccccc1)S(=O)(=O)c1ccc(OC)c(NC(=O)CNC)c1 | -14.5% | -1.2% | -9.1% | -16.3% | 0.6% | -0.4%
CC(=O)c1ccc(N(CC(=O)NCCc2ccccc2)C(=O)c2csnn2)cc1 | -13.5% | -3.8% | 9.28µM* | ? | -13.6% | 5.5%
COc1ccccc1Cn1c(SCC(=O)C(C)(C)C)nc2cc(C(=O)N3CCC4(CC3)OCCO4)ccc2c1=O | 5.9% | -17.1% | ? | 5.86µM* | 1.6% | -0.1%
COc1ccc(C2C(C(=O)c3ccccc3)N3c4ccccc4C=CC3C2[N+](=O)[O-])cc1 (stereo not given) | 4.5% | -28.7% | 9.28µM* | ? | 39.8µM* | -0.8%
COc1ccc(CN(C(=O)CN2C(=O)C(C)Oc3ccccc32)C2CCCC2)c(OC)c1 (stereo not given) | 0.3% | 105.2% | 8.28µM* | 4.65µM* | -2.7% | -14.9%
COC(=O)c1cc(NC(=O)c2cccc(C(F)(F)F)c2)c(=O)oc1C | 3.3% | -9.5% | 35.5% | 0.0% | ? | -7.3%
O=C(c1ccccc1Cc1ccccc1)N1CCN(S(=O)(=O)c2ccccc2[N+](=O)[O-])CC1 | -3.4% | 12.0% | 13.1µM* | ? | -1.6% | -10.0%
CCOc1ccccc1C1N=C(c2ccc(OC)cc2)CC(c2ccccc2O)N1 (stereo not given) | 6.9% | 31.6µM* | 20.9% | -92.3% | -11.4% | -8.0%
CCC(C)NC(=O)c1nn(-c2ccc(C)cc2)nc1CO (stereo not given) | 23.2% | nt | nt | nt | 5.0% | nt
O=C(O)c1ccc(/C=N/NC(=O)c2ccc(CN3c4cccc5cccc(c45)S3(=O)=O)cc2)cc1 | -12.6% | 28.2µM* | ? | -13.2% | -9.8% | -0.1%
CCCCOc1ccc(C(=O)NCC(=O)NCC(c2ccc(OC)cc2)N2CCCC2)cc1 (stereo not given) | -4.7% | 81.0% | ? | ? | 0.0% | 1.4%
C=C(C)Cn1cnc2c(oc3nc4c(cc32)CCCC4)c1=O | -7.1% | -6.3% | 11.7µM* | 139.9% | -15.0% | -0.8%
CCn1cc(C(=O)NCCc2ccc(Cl)cc2)c(=O)c2cc(S(=O)(=O)N3CCc4ccccc4C3)ccc21 | 2.7% | nt | nt | nt | 8.2% | nt
CCc1ccccc1N1CC23C=CC(O2)C(C(=O)OCC(C)C)C3C1=O (stereo not given) | -6.5% | 13.0% | 3.7µM* | nt | 3.1% | 3.3%
NNC(=O)c1cc(Cl)ccc1Cl | -8.4% | -9.8% | 16.7% | -12.0% | -7.9% | 9.5%
O=C(c1ccc2nc[nH]c2c1)N1CCN(c2cccc(Cl)c2)CC1 | -0.2% | 120.1% | 5.86µM* | 13.1µM* | -0.5% | -7.9%
CCOC(=O)C1CCN(C(=O)C2CCN(S(=O)(=O)c3cc(Cl)ccc3OCC)CC2)CC1 | 0.2% | 161.6% | -0.1% | 0.5% | -26.9% | -0.3%
Cc1cc(NS(=O)(=O)c2ccc(NC(=O)c3ccccc3C)cc2)no1 | -9.3% | -5.6% | 31.2% | 0.0% | -1.6% | 1.4%
CCN1CCN(c2cc(C(C)C)nc3c(-c4ccccc4)c(C)nn23)CC1 | -9.1% | 142.5% | 14.7µM* | ? | 11.2% | -0.9%
ClC(Cl)(c1nnnn1-c1ccccc1)c1nnnn1-c1ccccc1 | ? | -55.7% | ? | 4.0% | 20µM* | -97.8%
CC(=O)Nc1cccc(NC(=O)CSc2nnnn2C)c1 | -4.3% | -9.8% | ? | 26.3% | -13.2% | -2.2%
CCCC(=O)N/C(N)=N/c1nc(C)c2ccccc2n1 | -2.4% | -43.8% | 1.85µM* | ? | -4.3% | -2.8%
O=C(Nc1nccs1)c1cccc(S(=O)(=O)N2CCCCC2)c1 | -1.8% | -15.2% | 14.7µM* | -3.2% | 4.6% | -1.6%
CC(C)N(c1ccccc1)c1ccc(NC(=O)CCl)cc1 | -6.9% | -15.1% | 10.4µM* | 10.4µM* | 14.1µM* | 1.1%
Cc1ccc2c(c1)c1c(n2CC(O)CNC2CCCC2)CCCC1 (stereo not given) | 1.8% | -4.7% | ? | -52.7% | -6.7% | -0.4%
SMILES | AmpC inh detg | AmpC inh no detg | Pf growth 96h | Pf growth 48h | Sm TGR block | SARS PLP yeast
CN1CCN(c2ccc(NC(=O)c3cccc(OCc4ccccc4)c3)cc2)CC1 | 3.2% | 98.9% | nt | 10.4µM* | 0.3% | -5.0%
CCOC(=O)C1(Cc2cccc(Cl)c2)CCCN(C(=O)c2ccc(COC)s2)C1 (stereo not given) | -4.1% | 141.5% | -22.9% | ? | 2.5% | -5.4%
CCc1cc2c(COC(=O)c3cc(S(=O)(=O)N4CCOCC4)ccc3F)cc(=O)oc2cc1O | -4.4% | -22.3% | 14.7µM* | ? | -28.4% | -0.3%
Cc1ccc2nc(N(CCCN(C)C)C(=O)c3ccc(S(=O)(=O)N4CCCCCC4)cc3)sc2c1 | 1.2% | 217.7% | ? | 13.1µM* | -7.5% | -4.1%
Cc1ccc(Nc2ncnc3c2nnn3Cc2ccccc2)cc1 | 3.9% | -26.8% | -45.8% | 67.2% | 18.1% | -3.1%
Cn1c(N)c(C(=O)COC(=O)Cc2ccsc2)c(=O)n(C)c1=O | 1.1% | -0.4% | 10.4µM* | 19.8% | -4.8% | 1.0%
Cc1cc(C)nc(SCC(=O)c2c(N)n(C)c(=O)n(C)c2=O)n1 | ? | -2.3% | nt | 25.0% | -2.2% | -0.9%
Cc1cccc(OCCCn2c(CCNC(=O)C3CCCCC3)nc3ccccc32)c1 | -2.5% | nt | nt | nt | 0.6% | nt
CC(=O)c1cc(-c2ccccc2)n(CCC(=O)NC2CCCC2)c1C | -10.6% | 25.0% | ? | -6.5% | -22.0% | 2.6%
CCOC(=O)c1c(NC(=O)c2c(C(=O)O)cccc2[N+](=O)[O-])sc2c1CCCC2 | 3.0% | -19.9% | 8.8% | 18.6% | 7.8% | -1.7%
CCN(CC)C(=O)Cn1c(C)c(/C=C/c2cc[n+](C)cc2)c2ccccc21 | ? | -5.3% | ? | 1.65µM* | -23.3% | -1.1%
Cc1cccc(C)c1NC(=O)CNc1ncnc2sc(C)c(C)c12 | -13.3% | -0.1% | 30.7% | -2.9% | 6.3% | -23.4%
COc1ccc(-n2nc(C(=O)NCCc3ccc(Cl)cc3)c3c4ccccc4n(C)c3c2=O)cc1 | -0.1% | nt | nt | nt | 9.2% | nt
COc1ccccc1C(=O)Nc1ccc(-c2nc3cc(C)cc(C)c3o2)cc1 | 12.1% | nt | nt | nt | 2.7% | nt
Cc1nn(-c2ccccc2C(=O)O)c(=O)c2ccccc12 | -1.5% | -9.6% | 0.0% | 2.8% | 1.1% | 0.7%
Cc1ccccc1C(=O)c1cccn1CC(=O)NCCCc1ccccc1 | -14.0% | 7.8% | ? | 12.1% | -35.3% | -0.8%
CC(=O)NC12CC3CC(C1)CC(C(=O)Oc1ccc(N(C)S(=O)(=O)c4cc(C)ccc4C)cc1)(C3)C2 | -4.6% | 44.8% | 13.1µM* | ? | 1.0% | -1.1%

Screens: PubChem BioAssay, National Center for Advancing Translational Sciences (NCATS)
